In PubChem BioAssay (EPA / NIEHS) one finds outcome and AC50 data, which are given here for 30 compounds.

As usually defined, the AC50 is the concentration giving half of the maximal activity seen.

Several values for one entry are separate records, joined by “and”; a condition that tells them apart may be missing. Equal values may be shown once. Activity calls are given as the source filed them. Rule for the calls: active = hit-call score of the fitted dose curve at least 0.9, where 1 is the maximum; inactive = score below 0.9.

The experiment is described as follows: CCTE_Shafer_MEA_acute_per_burst_spike_number_mean: CCTE's Neural Acute Assay for Average Number of Spikes Per Burst, Shafer Lab (AID 2284015).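 Note: hits are decreases in mean spikes per burst versus baseline.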 As for the experimental part:
CCTE_Shafer_MEA_acute assay is conducted using Axion Biosystems 48 well microelectrode array (MEA) plates and Maestro recording system. Each well of the MEA plate contains a grid of 16 microelectrodes embedded in the culture surface. Electrically active cells, such as neurons, can be cultured over the electrodes, and electrical activity in these cells can be recorded extracellularly. The spontaneous firing of neurons is captured from each electrode on a microsecond timescale providing both temporally and spatially precise data. […] The CCTE_Shafer_MEA_acute assay uses primary cultures of rat cortical neurons. As these cultures mature over time, neural networks develop functional activity and form cohesive networks in which electrical activity can be highly coordinated. Baseline 40-minute recordings are made on days post-plating 13 or 15, followed by a secondary 40-minute recording after chemical exposure.CCTE_Shafer_MEA_acute_per_burst_spike_number_mean is a component of the CCTE_Shafer_MEA_acute assay. It measures the average number of spikes (action potential firings) in a single-electrode burst (temporally-clustered group of spikes) during a recording in a microelectrode array (MEA) using Axion Biosystems Maestro 768 channel amplifier with the AxIS adaptive spike detector. The recordings before and after chemical treatment are used to calculate a percent change in the mean number of spikes per burst in each well.Data from the assay component CCTE_Shafer_MEA_acute_per_burst_spike_number_mean was analyzed into 1 assay endpoint. This assay endpoint, CCTE_Shafer_MEA_acute_per_burst_spike_number_mean, was analyzed in the negative analysis fitting direction relative to DMSO as the negative control and baseline of activity. Using a type of functional reporter, gain or loss-of-signal activity can be used to understand electrical activity.
Spontaneous activity in the cortical cultures was recorded using an Axion Biosystems Maestro 768 channel amplifier and Axion Integrated Studios (AxIS) v1.8 (or later) software. The amplifier recorded from all channels simultaneously (gain = 1200 x; sampling rate = 12.5 kHz/channel): raw signals were filtered with a Butterworth band-pass filter (300-5000 Hz), which filters out slower local field potentials leaving only fast potentials, i.e., "spikes", arising from extracellular currents associated with action potentials (Pine 2006; Wheeler and Nam 2011). On-line spike detection of filtered signals was conducted with the AxIS adaptive spike detector, using a threshold of 8x the root mean squared (rms) noise on each channel. Any electrodes with rms noise levels greater than 5 uV were grounded (e.g., no data were recorded). Once grounded, an electrode was grounded for the duration of the experiment. All recordings were conducted at 37 C. Wells were deemed usable if on the day of the exposure >/= 10 electrodes were active (defined as >/= 5 spikes/min). On DIV 13 or 15, a minimum of three wells from one cortical culture preparation were treated with each compound (0.03-40 uM). Prior to recording baseline activity, each mwMEA plate was placed in the Maestro at 37 C and allowed to sit for 20 min while firing rates stabilized. Baseline activity (40 min) was recorded before the addition of each compound. An additional 40 min of spontaneous activity was recorded in the presence of each compound. Changes in network parameters relative to baseline were assessed following compound treatment.
Take `CCCCCCCCn1sccc1=O`: the compound was classed as inactive.

For the compound `c1ccc(N=Nc2ccccc2)cc1`, the result was inactive.

With `O=[N+]([O-])c1ccc(Oc2ccc(Cl)cc2Cl)cc1`, the outcome was inactive.

In the case of `Clc1ccc(C(c2ccc(Cl)cc2)C(Cl)(Cl)Cl)cc1`, the outcome was inactive.

Regarding `O=P(OCCCl)(OCCCl)OCCCl`, the compound was classed as inactive.

For `c1ccc(NNc2ccccc2)cc1`, the AC50 was 20 µM (active).

On to `O=C(N[C@H](c1ccccc1)[C@@H]1CN2CCC1CC2)c1c(Cl)ccc(C(F)(F)F)c1Cl`, for which the call was inactive.

Turning to `O=[N+]([O-])C(Br)(CO)CO`, the concentration at half-maximal activity (AC50) was 20 µM (active).

For the compound `CCCCCOC(=O)c1ccccc1C(=O)OCCCCC`, the half-maximal activity concentration (AC50) is 4.26 µM (active).

Turning to `ClC1=C(Cl)[C@]2(Cl)[C@H]3[C@H]([C@@H]4C=C[C@H]3C4)[C@@]1(Cl)C2(Cl)Cl`, the call was inactive.

As for `O=Cc1ccco1`, the outcome was inactive.

For `Cc1ccc(N)c(N)c1`, the compound was classed as inactive.

On to `CCC[CH2][Sn]([Cl])([CH2]CCC)[CH2]CCC`, for which the AC50 is 198 nM (active) and 150 nM (active).

For the compound `ClCCOCCCl`, the compound was called inactive.

On to `COC(=O)Nc1nc2ccccc2[nH]1`, for which the call was inactive.

On to `O=C(Oc1ccc(Br)cc1)N1CCN2CCC1CC2`, for which the compound was called inactive.

`N#CC(Br)Br`: the outcome was inactive.

In the case of `Cc1cc(N=Nc2ccccc2C)ccc1N`, the AC50 was 20 µM (active).

With `CCCCOC(=O)c1ccccc1C(=O)OCc1ccccc1`, the AC50 is 5 µM (active).

For `CC(C)COC(=O)c1ccccc1C(=O)OCC(C)C`, the AC50 is 6.45 µM (active).

`[Cl-].[Cl-].[Hg+2]`: the outcome was inactive.

As to `CCN(CC)N=O`, the outcome was inactive.

With `C[N+](C)(C)CC1CO1` (stereo not given), the outcome was inactive.

`CC(C)(OOC(C)(C)c1ccccc1)c1ccccc1`: the call was inactive.

Regarding `CCN(CC)CCO`, the compound was called inactive.

In the case of `CCC(C)c1ccc(O)cc1` (stereo not given), the AC50 is 32 µM (active).

On to `Clc1ccc(C(c2ccc(Cl)cc2)C(Cl)Cl)cc1`, for which the compound was classed as inactive.

For `CC(C)(C)C(O)(CCc1ccc(Cl)cc1)Cn1cncn1` (stereo not given), the compound was classed as inactive.

On to `ClC1=C(Cl)C2(Cl)C3C(Cl)C=CC3C1(Cl)C2(Cl)Cl` (stereo not given), for which the AC50 was 4.15 µM (active).

As to `CC(C)(O)c1cnn2c(-c3ccc(F)c(-c4c(F)cccc4C#N)c3)cnc2n1`, the outcome was inactive.
